# Laboratory results as given in paper PMC7862700, “An all-to-all approach to the identification of sequence-specific readers for epigenetic DNA modifications on cytosine”.
# Legend:
# Test in all cases: DAPPL (digital affinity profiling via proximity ligation, sequencing); 10 mM Tris-HCl pH 7.5, 50 mM NaCl, 1 mM DTT, 4% glycerol, room temperature, 30 min; GST-TFs on glutathione beads, 16-mer random dsDNA library, 0.1% formaldehyde crosslink after washing; high values mean tight binding
# FEV = target: T1, FEV (Homo sapiens, UniProt Q99581 1-238); details: protein: recombinant; tags: N-terminal GST; dsDNA, one strand shown
# T1 sequence: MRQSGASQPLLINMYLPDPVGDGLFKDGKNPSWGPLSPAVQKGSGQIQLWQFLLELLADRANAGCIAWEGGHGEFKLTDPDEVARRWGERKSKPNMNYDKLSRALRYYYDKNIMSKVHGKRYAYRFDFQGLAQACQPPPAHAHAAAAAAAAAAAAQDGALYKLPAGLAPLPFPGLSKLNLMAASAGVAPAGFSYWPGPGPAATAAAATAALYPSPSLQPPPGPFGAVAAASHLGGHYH
# In short: (§1)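 Binding signal is each hexamer's read frequency for a factor divided by its frequency in the tag-only sample. The factors were GST-fused human transcription factors from yeast, captured on glutathione beads, DNA-barcoded and pooled with that sample. Pools were incubated with 200 nmole of a random double-stranded 16-mer DNA library in Tris/NaCl/DTT/glycerol buffer at room temperature for 30 min, then washed, crosslinked with 0.1% formaldehyde, proximity-ligated with BsaI/T4 ligase (1 h, 37 °C), PCR-amplified and sequenced on an Illumina NextSeq500.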
# ETV5 = ETV5 (Homo sapiens, UniProt P41161 1-510); details: protein: recombinant; tags: N-terminal GST; dsDNA, one strand shown
# In short: as §1
# HSF1 = HSF1 (Homo sapiens, UniProt Q00613 1-529); details: protein: recombinant; tags: N-terminal GST; chain copies: 3; dsDNA, one strand shown
# In short: as §1
# SPIC = target: T2, SPIC (Homo sapiens, UniProt Q8N5J4 1-248); details: protein: recombinant; tags: N-terminal GST; dsDNA, one strand shown
# T2 sequence: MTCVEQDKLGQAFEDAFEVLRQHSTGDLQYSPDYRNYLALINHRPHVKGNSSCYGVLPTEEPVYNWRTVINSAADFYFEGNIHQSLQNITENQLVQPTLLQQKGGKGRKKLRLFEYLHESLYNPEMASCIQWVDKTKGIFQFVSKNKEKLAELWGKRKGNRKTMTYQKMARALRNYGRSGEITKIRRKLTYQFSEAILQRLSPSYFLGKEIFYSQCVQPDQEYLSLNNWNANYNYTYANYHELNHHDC
# In short: as §1
# ELF4 = ELF4 (Homo sapiens, UniProt Q99607 1-663); details: protein: recombinant; tags: N-terminal GST; dsDNA, one strand shown
# In short: as §1
# ELK4 = target: T3, ELK4 (Homo sapiens, UniProt P28324-2 1-405); details: protein: recombinant; tags: N-terminal GST; dsDNA, one strand shown
# T3 sequence: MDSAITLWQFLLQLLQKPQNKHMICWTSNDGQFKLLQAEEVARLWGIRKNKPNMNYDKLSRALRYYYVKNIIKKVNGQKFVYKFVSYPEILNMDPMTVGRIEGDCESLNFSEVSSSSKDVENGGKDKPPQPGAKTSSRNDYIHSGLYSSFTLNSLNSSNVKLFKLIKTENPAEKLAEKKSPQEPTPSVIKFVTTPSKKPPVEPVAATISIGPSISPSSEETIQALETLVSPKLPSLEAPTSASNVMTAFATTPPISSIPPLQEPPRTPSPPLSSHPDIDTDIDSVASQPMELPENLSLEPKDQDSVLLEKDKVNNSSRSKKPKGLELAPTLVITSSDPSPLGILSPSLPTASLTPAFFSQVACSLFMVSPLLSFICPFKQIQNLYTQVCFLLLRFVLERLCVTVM
# In short: as §1
# ETV2 = target: T4, ETV2 (Homo sapiens, UniProt O00321 1-342); details: protein: recombinant; tags: N-terminal GST; dsDNA, one strand shown
# T4 sequence: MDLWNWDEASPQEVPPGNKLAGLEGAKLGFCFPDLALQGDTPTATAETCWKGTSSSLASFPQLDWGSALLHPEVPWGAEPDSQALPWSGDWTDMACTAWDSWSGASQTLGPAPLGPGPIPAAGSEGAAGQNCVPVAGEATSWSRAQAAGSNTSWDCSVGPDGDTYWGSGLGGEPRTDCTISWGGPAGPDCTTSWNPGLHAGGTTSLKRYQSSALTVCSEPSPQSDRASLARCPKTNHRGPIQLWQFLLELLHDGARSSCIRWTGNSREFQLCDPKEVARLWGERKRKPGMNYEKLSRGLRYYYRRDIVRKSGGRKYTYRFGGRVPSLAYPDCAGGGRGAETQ
# In short: as §1
# ELF3 = target: T5, ELF3 (Homo sapiens, UniProt P78545 1-371); details: protein: recombinant; tags: N-terminal GST; dsDNA, one strand shown
# T5 sequence: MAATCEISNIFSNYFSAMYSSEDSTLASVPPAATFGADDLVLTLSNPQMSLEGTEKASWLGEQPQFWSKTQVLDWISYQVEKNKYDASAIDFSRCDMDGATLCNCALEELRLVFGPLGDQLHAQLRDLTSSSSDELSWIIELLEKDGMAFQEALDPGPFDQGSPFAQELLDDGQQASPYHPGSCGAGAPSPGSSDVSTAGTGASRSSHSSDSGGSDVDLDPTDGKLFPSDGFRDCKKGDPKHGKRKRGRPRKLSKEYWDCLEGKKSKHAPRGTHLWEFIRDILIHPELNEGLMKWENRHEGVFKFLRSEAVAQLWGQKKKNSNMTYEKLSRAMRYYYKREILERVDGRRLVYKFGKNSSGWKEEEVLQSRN
# In short: as §1
# CRX = CRX (Homo sapiens, UniProt O43186 1-299); details: protein: recombinant; tags: N-terminal GST; dsDNA, one strand shown
# In short: as §1
# ETV1 = ETV1 (Homo sapiens, UniProt P50549 1-477); details: protein: recombinant; tags: N-terminal GST; dsDNA, one strand shown
# In short: as §1
# ERF = target: T6, ERF (Homo sapiens, UniProt P50548 1-548); details: protein: recombinant; tags: N-terminal GST; dsDNA, one strand shown
# T6 sequence: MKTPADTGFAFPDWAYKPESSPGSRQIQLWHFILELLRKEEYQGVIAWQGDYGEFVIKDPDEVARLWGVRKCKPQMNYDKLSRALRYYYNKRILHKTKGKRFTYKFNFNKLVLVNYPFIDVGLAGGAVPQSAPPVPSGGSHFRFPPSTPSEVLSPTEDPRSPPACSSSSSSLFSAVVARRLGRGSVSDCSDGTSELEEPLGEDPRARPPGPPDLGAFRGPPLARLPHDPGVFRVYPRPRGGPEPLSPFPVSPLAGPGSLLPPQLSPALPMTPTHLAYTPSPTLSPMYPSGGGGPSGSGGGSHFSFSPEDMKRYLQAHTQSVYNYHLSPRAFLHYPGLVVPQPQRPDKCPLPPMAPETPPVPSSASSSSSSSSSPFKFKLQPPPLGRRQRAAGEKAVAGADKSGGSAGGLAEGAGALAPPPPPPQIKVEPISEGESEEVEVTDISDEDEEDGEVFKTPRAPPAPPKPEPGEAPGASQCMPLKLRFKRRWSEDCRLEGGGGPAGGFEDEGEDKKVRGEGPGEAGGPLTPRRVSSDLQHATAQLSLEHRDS
# In short: as §1
# ETV3L = target: T7, ETV3L (Homo sapiens, UniProt Q6ZN32 1-361); details: protein: recombinant; tags: N-terminal GST; dsDNA, one strand shown
# T7 sequence: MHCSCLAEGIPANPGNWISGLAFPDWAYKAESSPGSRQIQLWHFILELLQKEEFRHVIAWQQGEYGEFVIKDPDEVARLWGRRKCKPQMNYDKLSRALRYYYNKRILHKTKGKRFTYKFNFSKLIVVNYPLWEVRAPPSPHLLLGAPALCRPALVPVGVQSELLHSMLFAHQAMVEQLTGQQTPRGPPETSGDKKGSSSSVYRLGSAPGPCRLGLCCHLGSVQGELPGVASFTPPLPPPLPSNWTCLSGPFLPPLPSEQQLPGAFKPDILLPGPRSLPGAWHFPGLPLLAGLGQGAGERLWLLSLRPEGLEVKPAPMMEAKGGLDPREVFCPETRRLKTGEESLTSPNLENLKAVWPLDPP
# In short: as §1
# ETS2 = target: T8, ETS2 (Homo sapiens, UniProt P15036 1-469); details: protein: recombinant; tags: N-terminal GST; dsDNA, one strand shown
# T8 sequence: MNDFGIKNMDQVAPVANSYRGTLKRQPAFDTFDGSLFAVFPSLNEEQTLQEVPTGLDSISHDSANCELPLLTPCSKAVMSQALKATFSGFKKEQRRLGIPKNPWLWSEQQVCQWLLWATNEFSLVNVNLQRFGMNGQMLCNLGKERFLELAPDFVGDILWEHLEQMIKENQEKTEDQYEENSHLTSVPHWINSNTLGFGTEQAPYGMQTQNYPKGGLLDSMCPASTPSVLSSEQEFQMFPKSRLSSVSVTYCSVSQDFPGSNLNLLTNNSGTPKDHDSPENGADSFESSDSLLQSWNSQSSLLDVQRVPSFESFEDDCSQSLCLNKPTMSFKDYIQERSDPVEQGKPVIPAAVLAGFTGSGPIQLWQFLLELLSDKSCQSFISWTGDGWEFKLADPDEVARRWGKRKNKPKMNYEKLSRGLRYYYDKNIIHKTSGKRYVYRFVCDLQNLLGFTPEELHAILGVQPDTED
# In short: as §1
# SPDEF = target: T9, SPDEF (Homo sapiens, UniProt O95238 1-335); details: protein: recombinant; tags: N-terminal GST; dsDNA, one strand shown
# T9 sequence: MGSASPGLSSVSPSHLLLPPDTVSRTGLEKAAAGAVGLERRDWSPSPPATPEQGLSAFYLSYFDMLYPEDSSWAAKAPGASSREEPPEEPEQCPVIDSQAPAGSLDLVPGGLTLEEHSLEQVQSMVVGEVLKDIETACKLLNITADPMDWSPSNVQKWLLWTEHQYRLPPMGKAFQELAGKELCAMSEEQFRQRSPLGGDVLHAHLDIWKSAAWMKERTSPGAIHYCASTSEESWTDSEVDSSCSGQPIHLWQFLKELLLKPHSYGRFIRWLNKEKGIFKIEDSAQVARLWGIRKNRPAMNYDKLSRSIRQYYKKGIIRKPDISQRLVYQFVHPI
# In short: as §1
# ETV7 = target: T10, ETV7 (Homo sapiens, UniProt Q9Y603 1-341); details: protein: recombinant; tags: N-terminal GST; dsDNA, one strand shown
# T10 sequence: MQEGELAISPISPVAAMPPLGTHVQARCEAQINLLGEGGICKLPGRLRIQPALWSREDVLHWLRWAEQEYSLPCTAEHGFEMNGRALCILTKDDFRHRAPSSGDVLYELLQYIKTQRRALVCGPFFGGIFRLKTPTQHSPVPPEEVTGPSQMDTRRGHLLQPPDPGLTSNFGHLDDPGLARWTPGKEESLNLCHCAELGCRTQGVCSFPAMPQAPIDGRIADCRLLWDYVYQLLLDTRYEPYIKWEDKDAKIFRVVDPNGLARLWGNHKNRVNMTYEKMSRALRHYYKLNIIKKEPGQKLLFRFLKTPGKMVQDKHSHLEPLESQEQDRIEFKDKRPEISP
# In short: as §1
# ELF5 = target: T11, ELF5 (Homo sapiens, UniProt Q9UKW6-2 1-255); details: protein: recombinant; tags: N-terminal GST; dsDNA, one strand shown
# T11 sequence: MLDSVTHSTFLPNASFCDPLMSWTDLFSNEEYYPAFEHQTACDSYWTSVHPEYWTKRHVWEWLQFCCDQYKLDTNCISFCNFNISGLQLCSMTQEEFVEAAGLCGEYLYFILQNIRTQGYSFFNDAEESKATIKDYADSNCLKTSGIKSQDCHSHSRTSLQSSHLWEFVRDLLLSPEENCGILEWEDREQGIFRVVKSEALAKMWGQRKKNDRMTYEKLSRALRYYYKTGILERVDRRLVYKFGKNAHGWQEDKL
# In short: as §1
# ETV3 = target: T12, ETV3 (Homo sapiens, UniProt P41162-2 1-143); details: protein: recombinant; tags: N-terminal GST; dsDNA, one strand shown
# T12 sequence: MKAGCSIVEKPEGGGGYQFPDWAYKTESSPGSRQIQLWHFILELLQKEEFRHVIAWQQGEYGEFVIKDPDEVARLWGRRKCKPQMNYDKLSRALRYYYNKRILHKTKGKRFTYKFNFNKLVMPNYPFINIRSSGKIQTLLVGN
# In short: as §1
# ETV6 = ETV6 (Homo sapiens, UniProt P41212 1-452); details: protein: recombinant; tags: N-terminal GST; dsDNA, one strand shown
# In short: as §1
# HSF1, sequence (Q00613 whole entry): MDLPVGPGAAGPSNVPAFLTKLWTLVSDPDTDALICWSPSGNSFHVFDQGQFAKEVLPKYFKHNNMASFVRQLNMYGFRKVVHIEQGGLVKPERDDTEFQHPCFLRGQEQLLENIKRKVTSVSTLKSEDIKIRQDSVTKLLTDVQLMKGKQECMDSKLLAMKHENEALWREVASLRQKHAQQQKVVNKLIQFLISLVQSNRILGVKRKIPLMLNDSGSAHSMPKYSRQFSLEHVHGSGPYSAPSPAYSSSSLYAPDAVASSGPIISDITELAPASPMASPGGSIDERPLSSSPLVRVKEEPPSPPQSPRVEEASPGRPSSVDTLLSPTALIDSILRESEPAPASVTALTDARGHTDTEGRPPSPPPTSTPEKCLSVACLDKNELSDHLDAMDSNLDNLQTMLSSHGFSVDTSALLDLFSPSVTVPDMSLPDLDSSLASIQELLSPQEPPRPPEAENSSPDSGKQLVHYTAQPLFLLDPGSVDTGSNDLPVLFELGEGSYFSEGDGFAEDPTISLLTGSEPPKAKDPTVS
# ETV1, sequence (P50549 whole entry): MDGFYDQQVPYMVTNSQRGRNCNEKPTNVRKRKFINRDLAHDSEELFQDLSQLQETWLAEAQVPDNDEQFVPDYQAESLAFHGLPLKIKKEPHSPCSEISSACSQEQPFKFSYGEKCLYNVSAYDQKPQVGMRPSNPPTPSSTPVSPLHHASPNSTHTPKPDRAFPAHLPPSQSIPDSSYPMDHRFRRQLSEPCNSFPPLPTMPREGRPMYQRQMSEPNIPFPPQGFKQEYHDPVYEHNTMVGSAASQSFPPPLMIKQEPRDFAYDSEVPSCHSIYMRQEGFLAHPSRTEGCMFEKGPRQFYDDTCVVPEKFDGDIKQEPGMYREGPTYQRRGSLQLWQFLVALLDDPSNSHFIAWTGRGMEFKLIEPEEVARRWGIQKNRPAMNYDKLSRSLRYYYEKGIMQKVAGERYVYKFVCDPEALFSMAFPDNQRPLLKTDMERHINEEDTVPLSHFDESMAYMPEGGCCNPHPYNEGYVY
# ETV6, sequence (P41212 whole entry): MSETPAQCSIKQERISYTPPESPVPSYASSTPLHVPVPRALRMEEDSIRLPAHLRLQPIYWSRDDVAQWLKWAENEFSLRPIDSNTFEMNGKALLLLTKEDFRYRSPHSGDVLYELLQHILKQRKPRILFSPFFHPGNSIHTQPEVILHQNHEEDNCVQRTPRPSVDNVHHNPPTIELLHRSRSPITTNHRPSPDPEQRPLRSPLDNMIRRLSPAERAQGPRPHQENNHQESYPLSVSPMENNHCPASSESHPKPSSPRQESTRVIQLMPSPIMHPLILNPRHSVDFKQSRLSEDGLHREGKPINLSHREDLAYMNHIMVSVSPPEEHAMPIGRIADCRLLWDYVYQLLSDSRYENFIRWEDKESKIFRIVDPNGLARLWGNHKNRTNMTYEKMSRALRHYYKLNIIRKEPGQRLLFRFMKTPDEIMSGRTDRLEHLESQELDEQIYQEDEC
# ETV5, sequence (P41161 whole entry): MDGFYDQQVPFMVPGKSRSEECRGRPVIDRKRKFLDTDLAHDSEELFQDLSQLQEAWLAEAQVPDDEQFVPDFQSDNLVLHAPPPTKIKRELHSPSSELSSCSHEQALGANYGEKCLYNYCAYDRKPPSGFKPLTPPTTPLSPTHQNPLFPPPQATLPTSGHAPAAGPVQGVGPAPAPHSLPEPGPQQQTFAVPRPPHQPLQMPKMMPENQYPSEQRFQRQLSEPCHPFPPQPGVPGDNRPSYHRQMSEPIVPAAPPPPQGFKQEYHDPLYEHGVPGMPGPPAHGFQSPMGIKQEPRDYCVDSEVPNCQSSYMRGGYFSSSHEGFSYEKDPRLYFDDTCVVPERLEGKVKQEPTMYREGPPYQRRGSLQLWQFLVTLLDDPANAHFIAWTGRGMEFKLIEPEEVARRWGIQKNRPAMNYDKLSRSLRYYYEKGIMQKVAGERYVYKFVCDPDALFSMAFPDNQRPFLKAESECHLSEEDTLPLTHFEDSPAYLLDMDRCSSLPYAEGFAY
# ELF4, sequence (Q99607 whole entry): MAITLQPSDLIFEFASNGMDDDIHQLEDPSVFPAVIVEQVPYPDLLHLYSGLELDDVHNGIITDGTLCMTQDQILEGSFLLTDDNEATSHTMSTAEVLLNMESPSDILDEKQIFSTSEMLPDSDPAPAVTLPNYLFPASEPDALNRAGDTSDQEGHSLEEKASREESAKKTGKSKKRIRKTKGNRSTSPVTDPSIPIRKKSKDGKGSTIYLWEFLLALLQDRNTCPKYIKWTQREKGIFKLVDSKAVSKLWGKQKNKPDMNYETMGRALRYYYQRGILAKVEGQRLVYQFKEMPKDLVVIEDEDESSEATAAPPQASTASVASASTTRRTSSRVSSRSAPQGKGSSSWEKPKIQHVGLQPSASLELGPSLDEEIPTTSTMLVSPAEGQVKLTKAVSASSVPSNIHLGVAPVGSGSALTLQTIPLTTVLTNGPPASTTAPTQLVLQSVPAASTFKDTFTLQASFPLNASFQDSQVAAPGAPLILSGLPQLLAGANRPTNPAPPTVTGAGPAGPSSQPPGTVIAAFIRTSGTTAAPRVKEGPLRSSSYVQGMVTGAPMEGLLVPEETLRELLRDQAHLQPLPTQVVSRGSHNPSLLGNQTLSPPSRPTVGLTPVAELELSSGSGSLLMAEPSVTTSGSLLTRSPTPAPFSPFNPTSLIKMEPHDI
# CRX, sequence (O43186 whole entry): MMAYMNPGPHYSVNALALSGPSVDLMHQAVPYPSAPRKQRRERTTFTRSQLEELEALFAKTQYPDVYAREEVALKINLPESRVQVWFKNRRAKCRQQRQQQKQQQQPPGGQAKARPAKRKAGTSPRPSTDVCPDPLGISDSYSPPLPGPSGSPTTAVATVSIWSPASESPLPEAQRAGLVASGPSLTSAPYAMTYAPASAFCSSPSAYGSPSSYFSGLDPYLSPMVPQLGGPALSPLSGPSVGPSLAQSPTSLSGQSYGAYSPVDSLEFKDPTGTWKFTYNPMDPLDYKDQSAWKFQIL
sequence,measurement,setting,value
CTTTGG,binding signal,FEV,"1.15 fold enrichment (6-mer frequency, TF over GST control)"
same,binding signal,ETV5,"1.17 fold enrichment (6-mer frequency, TF over GST control)"
same,binding signal,HSF1,"1.26 fold enrichment (6-mer frequency, TF over GST control)"
same,binding signal,SPIC,"1.17 fold enrichment (6-mer frequency, TF over GST control)"
same,binding signal,ELF4,"1.16 fold enrichment (6-mer frequency, TF over GST control)"
same,binding signal,ELK4,"1.02 fold enrichment (6-mer frequency, TF over GST control)"
same,binding signal,ETV2,"1.27 fold enrichment (6-mer frequency, TF over GST control)"
same,binding signal,ELF3,"1.23 fold enrichment (6-mer frequency, TF over GST control)"
same,binding signal,CRX,"1.29 fold enrichment (6-mer frequency, TF over GST control)"
same,binding signal,ETV1,"1.17 fold enrichment (6-mer frequency, TF over GST control)"
same,binding signal,ERF,"1.19 fold enrichment (6-mer frequency, TF over GST control)"
same,binding signal,ETV3L,"1.18 fold enrichment (6-mer frequency, TF over GST control)"
same,binding signal,ETS2,"1.13 fold enrichment (6-mer frequency, TF over GST control)"
same,binding signal,SPDEF,"1.09 fold enrichment (6-mer frequency, TF over GST control)"
same,binding signal,ETV7,"1.26 fold enrichment (6-mer frequency, TF over GST control)"
same,binding signal,ELF5,"1.09 fold enrichment (6-mer frequency, TF over GST control)"
same,binding signal,ETV3,"1.22 fold enrichment (6-mer frequency, TF over GST control)"
same,binding signal,ETV6,"1.14 fold enrichment (6-mer frequency, TF over GST control)"
